G9a block = G9a (human) methyltransferase inhibition. 8.8% of 350,000 active. Potency, µM (top dose mostly 102 µM), for the others: at the top dose activity, negative = inhibition, most hits filed as inhibitors. G9a H3K9 monomethylation, AlphaScreen, 2 h; further: on the % scale 0 is the no-effect control and ±100 the full control effect; nearly all actives have a fitted effect of over 75% in size
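Quantitative HTS format: methyltransferase activity on a biotin-tagged H3K9 peptide is measured by AlphaScreen, using a rabbit anti-monomethyl-H3K9 antibody with streptavidin donor and anti-IgG acceptor beads. Final levels are 20 nM enzyme, 500 nM peptide, 20 uM SAM; 2 h RT.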
L3MBTL1 inh = blocks human L3MBTL1 | AlphaScreen L3MBTL1–H3K9me1 peptide binding | AID 485360 | 0.66% of 230,000 active | Potency, µM (top dose mostly 57.1 µM), for the others: at the highest dose activity, negative = inhibition, actives largely listed as inhibitors | Q9Y468; further: on the % scale 0 is the no-effect control and ±100 the full control effect; nearly all actives have a fitted effect of over 60% in size
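Displacement of a biotinylated histone H3(1-15) peptide monomethylated at Lys9 (75 nM) from L3MBTL1 (50 nM) was measured by AlphaScreen after a 30 min room-temperature compound incubation; cefsulodin titration served as intraplate control.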
JMJD2A Tudor inh = inhibitors of human JMJD2A Tudor domain; O75164; AlphaScreen JMJD2A-Tudor / H3K4me3 peptide binding; Potency, µM (top dose mostly 114 µM), inactives show top-dose activity change, negative = inhibition, most hits filed as inhibitors; 4.4% of 390,000 active; further: on the % scale 0 is the no-effect control and ±100 the full control effect; nearly all actives have a fitted effect of over 50% in size
HP1b binding inh = inhibitors of HP1-beta chromodomain binding to methylated histone tails | 0.56% of 390,000 active | Potency, µM (titrated, usually from 114 µM), inactives show at the top dose activity change, negative = inhibition, hits mostly inhibitors | AlphaScreen HP1-beta / biotin-H3K9me3 peptide binding; further: nearly all actives have a fitted effect of over 70% in size
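AlphaScreen: HP1-beta (50 nM) preformed 30 min with biotin-H3(1-18)K9me3 peptide (50 nM) in PBS pH 7.4, 0.01% Tween-20. Compound added for 30 min at RT, then streptavidin donor/nickel chelate acceptor beads (10 ug/mL) for 30 min.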
BAZ2B block = blocks human BAZ2B | Q9UIF8 | AlphaScreen BAZ2B-H3K14Ac peptide displacement | Potency, µM (series often up to 114 µM), for the others: at the highest dose activity change, negative = inhibition, hits mostly inhibitors | 4.4% of 360,000 active | AID 504333; further: on the % scale 0 is the no-effect control and ±100 the full control effect; nearly all actives have a fitted effect of over 60% in size
Target sequence (Q9UIF8 whole entry, looked up): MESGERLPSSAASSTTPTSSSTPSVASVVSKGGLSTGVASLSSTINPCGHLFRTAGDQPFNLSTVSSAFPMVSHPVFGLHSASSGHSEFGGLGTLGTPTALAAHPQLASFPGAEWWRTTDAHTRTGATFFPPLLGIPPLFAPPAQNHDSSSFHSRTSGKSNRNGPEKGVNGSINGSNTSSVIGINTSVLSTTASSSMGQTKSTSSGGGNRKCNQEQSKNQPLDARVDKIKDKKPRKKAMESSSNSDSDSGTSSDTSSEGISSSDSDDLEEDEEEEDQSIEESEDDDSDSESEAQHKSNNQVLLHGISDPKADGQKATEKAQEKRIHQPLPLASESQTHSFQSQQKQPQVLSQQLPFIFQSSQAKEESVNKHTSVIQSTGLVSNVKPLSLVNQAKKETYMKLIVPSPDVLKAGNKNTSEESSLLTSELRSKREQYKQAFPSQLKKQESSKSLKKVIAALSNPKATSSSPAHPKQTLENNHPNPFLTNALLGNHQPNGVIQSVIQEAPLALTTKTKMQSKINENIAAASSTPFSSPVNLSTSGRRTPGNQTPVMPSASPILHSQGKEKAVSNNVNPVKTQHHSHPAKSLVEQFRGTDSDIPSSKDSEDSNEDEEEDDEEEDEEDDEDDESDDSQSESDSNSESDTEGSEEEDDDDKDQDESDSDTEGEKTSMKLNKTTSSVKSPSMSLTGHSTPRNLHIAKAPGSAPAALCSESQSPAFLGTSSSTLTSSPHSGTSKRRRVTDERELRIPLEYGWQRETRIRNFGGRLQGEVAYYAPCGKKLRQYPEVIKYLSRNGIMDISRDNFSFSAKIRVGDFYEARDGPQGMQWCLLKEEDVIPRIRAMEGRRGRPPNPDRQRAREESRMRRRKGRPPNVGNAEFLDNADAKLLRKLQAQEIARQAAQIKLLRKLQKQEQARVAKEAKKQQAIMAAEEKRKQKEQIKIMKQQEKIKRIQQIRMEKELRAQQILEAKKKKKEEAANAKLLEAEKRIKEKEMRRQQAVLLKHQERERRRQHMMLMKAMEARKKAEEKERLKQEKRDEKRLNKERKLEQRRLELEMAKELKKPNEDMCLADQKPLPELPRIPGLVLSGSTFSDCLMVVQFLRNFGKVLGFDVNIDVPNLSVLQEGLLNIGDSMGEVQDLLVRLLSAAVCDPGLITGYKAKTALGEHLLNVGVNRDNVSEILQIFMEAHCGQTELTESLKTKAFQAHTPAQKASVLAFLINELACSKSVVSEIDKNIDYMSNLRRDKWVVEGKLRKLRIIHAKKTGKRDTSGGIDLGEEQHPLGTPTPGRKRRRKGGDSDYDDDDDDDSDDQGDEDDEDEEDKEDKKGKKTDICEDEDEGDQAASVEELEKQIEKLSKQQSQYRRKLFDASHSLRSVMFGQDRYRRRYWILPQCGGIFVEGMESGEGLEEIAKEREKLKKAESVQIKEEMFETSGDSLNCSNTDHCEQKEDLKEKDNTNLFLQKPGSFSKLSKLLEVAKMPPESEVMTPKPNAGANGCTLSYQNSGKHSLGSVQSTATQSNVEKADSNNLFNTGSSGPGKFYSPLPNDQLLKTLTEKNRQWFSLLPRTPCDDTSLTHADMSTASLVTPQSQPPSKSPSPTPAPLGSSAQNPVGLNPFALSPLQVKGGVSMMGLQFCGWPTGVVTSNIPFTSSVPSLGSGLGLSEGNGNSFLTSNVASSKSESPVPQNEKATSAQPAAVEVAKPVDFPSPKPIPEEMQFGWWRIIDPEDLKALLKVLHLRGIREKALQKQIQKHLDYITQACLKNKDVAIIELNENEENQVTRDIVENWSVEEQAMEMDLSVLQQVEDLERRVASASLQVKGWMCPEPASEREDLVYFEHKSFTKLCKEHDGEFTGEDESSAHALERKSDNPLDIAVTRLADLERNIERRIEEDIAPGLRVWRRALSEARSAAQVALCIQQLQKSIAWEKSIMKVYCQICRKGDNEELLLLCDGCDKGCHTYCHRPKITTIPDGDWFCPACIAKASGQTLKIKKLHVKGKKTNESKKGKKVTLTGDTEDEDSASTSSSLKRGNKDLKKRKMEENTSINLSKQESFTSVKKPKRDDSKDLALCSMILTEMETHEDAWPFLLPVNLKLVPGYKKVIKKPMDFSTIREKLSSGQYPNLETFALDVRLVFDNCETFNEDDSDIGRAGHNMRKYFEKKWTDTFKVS
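Inhibition is scored as reduced AlphaScreen emission. The BAZ2B/b-H3(5-23)K14Ac complex (50 nM each) in PBS pH 7.4, 0.01% Tween-20 meets compound (up to 110 uM) for 30 min at RT before bead addition.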
Sfp PPTase inh = blocks B. subtilis Sfp PPTase activity | Q9F4F7 | Biochemical Sfp PPTase activity, qHTS | Potency, µM, for inactives: largest response in the series, negative = inhibition, most hits filed as inhibitors | 3.5% of 310,000 active;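 further: the enzyme is Sfp with the accession as filed and its product quenches rhodamine fluorescence; 0% = enzyme reaction without inhibitor and -100% = no enzyme wells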
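Step 1, compound plus 15 nM Sfp-PPTase, 15 min, room temperature. Step 2, add rhodamine-CoA (5 uM) and BHQ-2-YbbR (12.5 uM). Step 3, read 525/598 nm fluorescence at 0 and 30 min.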
Active calls of the source: *; [ ] = dose if it differs, or a comment. Sampled rows, rich in hits. Any-hit rate of the full collection: about 12%. The call rests on the fitted dose curve; in most records, active means well fitted curve in the direction sought with a large enough effect; inconclusive means small, poorly fitted or top-dose-only effect, or another doubt; inactive means no such curve, though single readings can be large; an effect the other way counts as inactive or inconclusive. Potency means the concentration at half of the fitted maximal effect.

How did CCc1ccc2c(CN3CCN(Cc4ccccc4)CC3)cc(=O)oc2c1 do in these assays?
G9a block: 71µM*; JMJD2A Tudor inh: -30%; HP1b binding inh: 10%; BAZ2B block: -19%; Sfp PPTase inh: -2%

What do the screens show for `CCCCNC(=S)NCCCc1cnc[nH]1`?
JMJD2A Tudor inh: -18%

What do the screens show for `Cc1nc2ccn(Cc3ccco3)c(=O)c2cc1C(=O)NCc1ccc(F)cc1`?
G9a block: 4%[59 µM]; JMJD2A Tudor inh: -1%; HP1b binding inh: 75%; BAZ2B block: -17%

What do the screens show for `Cc1ccc(C(C)C)c(OCCNS(C)(=O)=O)c1`?
G9a block: 15%[59 µM]; JMJD2A Tudor inh: -8%; HP1b binding inh: 24%; BAZ2B block: 2%; Sfp PPTase inh: 26%

What do the screens show for `COc1cccc(CN(C)C(=O)c2ccc(N3CCCC3)c([N+](=O)[O-])c2)c1`?
G9a block: 50µM*; JMJD2A Tudor inh: 45µM*; HP1b binding inh: -11%; BAZ2B block: inconclusive; Sfp PPTase inh: 1%

What do the screens show for `CC(/C=C/c1ccc(Cl)o1)=C\C(=O)O`?
G9a block: 50µM*; L3MBTL1 inh: inconclusive; JMJD2A Tudor inh: -26%; HP1b binding inh: 13%; BAZ2B block: inconclusive; Sfp PPTase inh: 32µM*

How did Cc1cc(C)c(/C=C(\C#N)C(N)=S)c(C)c1 do in these assays?
G9a block: 45µM*; L3MBTL1 inh: -3%; JMJD2A Tudor inh: -32%; HP1b binding inh: 1%; BAZ2B block: 1%; Sfp PPTase inh: 2%

Results for CCN(CC)S(=O)(=O)c1ccc(N2CCOCC2)c(NC(=O)CN2C(=O)NC3(CCCC3)C2=O)c1 ?
JMJD2A Tudor inh: -7%; HP1b binding inh: 35%

Results for CC(=O)Nc1ccc(NC(=O)c2ccc(CN3CCc4ccccc4C3)cc2)cc1 ?
G9a block: 12%; L3MBTL1 inh: 0%; JMJD2A Tudor inh: -8%; HP1b binding inh: 9%; BAZ2B block: -23%; Sfp PPTase inh: 13%

What do the screens show for `COc1ccc(C2Nc3ccccc3C(=O)N2Cc2ccccc2)cc1COc1ccc(Cl)cc1Cl` (stereo not drawn)?
G9a block: 3%[12.7 µM]; L3MBTL1 inh: 7%; BAZ2B block: 4%

How did O=C(c1ccc([N+](=O)[O-])cc1)c1cc2ccc(O)cc2oc1=O do in these assays?
G9a block: 50µM*; JMJD2A Tudor inh: -12%; HP1b binding inh: 14%; BAZ2B block: -25%; Sfp PPTase inh: 0%

How did CC(C)n1c(CN(C)Cc2ccccc2)nc2c1c(=O)n(C)c(=O)n2C do in these assays?
G9a block: -2%[2.33 µM]; JMJD2A Tudor inh: 8%; HP1b binding inh: 12%; BAZ2B block: 6%; Sfp PPTase inh: 1%

How did NC(=S)Nc1ccc2cn[nH]c2c1 do in these assays?
G9a block: 4%; L3MBTL1 inh: -17%; JMJD2A Tudor inh: -10%; HP1b binding inh: 24%; BAZ2B block: -9%; Sfp PPTase inh: -20%

How did COc1cc(CNn2cn[nH]c2=S)ccc1OCC(=O)NC(C)(C)C do in these assays?
G9a block: 18µM*; L3MBTL1 inh: -3%; JMJD2A Tudor inh: inconclusive; HP1b binding inh: 52%; BAZ2B block: -33%; Sfp PPTase inh: -19%

Results for CCN(CC)S(=O)(=O)c1ccc(N2CCOCC2)c(NC(=O)CNCCc2ccccc2)c1 ?
G9a block: 11µM*; L3MBTL1 inh: -4%; JMJD2A Tudor inh: 40µM*; HP1b binding inh: -24%[57 µM]; BAZ2B block: 50µM*; Sfp PPTase inh: -11%

What do the screens show for `COc1cccc(C2C(C#N)=C(N)OC3=C2C(=O)CC(c2ccco2)C3)c1OCc1ccc(F)cc1` (stereo not drawn)?
G9a block: 26%[0.501 µM]; L3MBTL1 inh: -24%; JMJD2A Tudor inh: inconclusive; HP1b binding inh: -24%; BAZ2B block: inconclusive; Sfp PPTase inh: -2%

What do the screens show for `CCOC(=O)N1CCc2c(sc3c2c(=O)n(CCc2ccccc2)c(=O)n3CC(=O)Nc2ccc(C)cc2)C1`?
G9a block: 12%[59 µM]; JMJD2A Tudor inh: -2%; HP1b binding inh: 46%; BAZ2B block: 1%

What do the screens show for `CS(=O)(=O)N1CCN(c2ccccc2NC(=O)c2ccc(-c3ccc(Cl)cc3Cl)o2)CC1`?
G9a block: -50%[12.7 µM]; L3MBTL1 inh: -5%; JMJD2A Tudor inh: -19%; HP1b binding inh: 24%; BAZ2B block: 40%; Sfp PPTase inh: -5%

What do the screens show for `O=C1OC(/C(=C\Nc2cc(Cl)ccc2O)[N+](=O)[O-])c2ccccc21` (stereo not drawn)?
G9a block: 10µM*; L3MBTL1 inh: -14%; JMJD2A Tudor inh: inconclusive; HP1b binding inh: inconclusive; BAZ2B block: 45µM*; Sfp PPTase inh: 3%

How did Cc1sc(-c2ccccn2)nc1OC(=O)c1ccc(Cl)c(Cl)c1 do in these assays?
G9a block: 40µM*; L3MBTL1 inh: 4%; JMJD2A Tudor inh: -4%; HP1b binding inh: 19%; BAZ2B block: -1%; Sfp PPTase inh: -7%

What do the screens show for `O=C(O)CSC1=NC(=Nc2cccc(Cl)c2)C2(CCCCC2)N1c1ccccc1`?
G9a block: 3.5µM*; L3MBTL1 inh: 4%; JMJD2A Tudor inh: 45µM*; HP1b binding inh: inconclusive; BAZ2B block: -32%; Sfp PPTase inh: -6%

How did CCCCCC(=O)O[C@@]1(C(C)=O)CCC2C3CCC4=CC(=O)CC[C@@]4(C)C3CC[C@]21C (stereo partly drawn) do in these assays?
G9a block: 3%[2.33 µM]; Sfp PPTase inh: -23%

Results for N#C/C(=C\c1cccc(O)c1)c1nc2ccccc2o1 ?
G9a block: -26%; L3MBTL1 inh: -3%; JMJD2A Tudor inh: -23%; HP1b binding inh: 3%; BAZ2B block: -25%; Sfp PPTase inh: 79µM*

What do the screens show for `NC(=S)N/N=C1/CCSc2ccc3ccccc3c21`?
G9a block: 45µM*; L3MBTL1 inh: inconclusive; JMJD2A Tudor inh: -11%[11.4 µM]; HP1b binding inh: inconclusive; BAZ2B block: 50µM*; Sfp PPTase inh: 6%

What do the screens show for `CCS(=O)(=O)C1=NN2C(=N)/C(=C\c3ccc(OS(=O)(=O)c4ccccc4)c(OC)c3)C(=O)N=C2S1`?
G9a block: -5%[0.0925 µM]; BAZ2B block: 56µM*; Sfp PPTase inh: -22%
